Screening data deposited in PubChem by Sanford-Burnham Center for Chemical Genomics.
PHOSPHO1 inh: blocks human PHOSPHO1 phosphatase activity. recombinant PHOSPHO1, absorbance phosphatase assay. actives 1.1% (n = 290,000). Q8TCT1. AID 1565. inhibition, % at 13.3 µM; in the data active = inhibition above about 60%
eIF4H inh: inhibitors of RNA binding by human eIF4H. Q15056. eIF4H fluorescence polarization binding assay. inhibition, % at 35 µM. actives 0.94% (n = 290,000). AID 2012;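 also: calls also rest on retests at 20 µM and on dose response follow-up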
CRFR2-BP antag: blocks CRF-induced signaling of the CRF-BP/CRF-R2 complex. HEK293 CRF-R2/CRF-BP, CRF-induced calcium fluorescence. inhibition, % at 11.8 µM. actives 0.59% (n = 350,000);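 active = inhibition of the ligand-induced calcium signal above about 50% at the single tested concentration, limit read from the data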
MLLE-PAM2 inh: inhibitors of microRNA-mediated deadenylation, human PABP1 MLLE binding | inhibition, % at 20 µM | GST-MLLE / FITC-PAM2 fluorescence polarization | actives 0.36% (n = 360,000) | AID 588489 | P11940; in the data active = inhibition above about 35%, passing the limit was not always enough;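 also: plate controls were DMSO wells with GST-MLLE for no effect and wells lacking GST-MLLE protein for full effect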
Target sequence (P11940 whole entry, looked up): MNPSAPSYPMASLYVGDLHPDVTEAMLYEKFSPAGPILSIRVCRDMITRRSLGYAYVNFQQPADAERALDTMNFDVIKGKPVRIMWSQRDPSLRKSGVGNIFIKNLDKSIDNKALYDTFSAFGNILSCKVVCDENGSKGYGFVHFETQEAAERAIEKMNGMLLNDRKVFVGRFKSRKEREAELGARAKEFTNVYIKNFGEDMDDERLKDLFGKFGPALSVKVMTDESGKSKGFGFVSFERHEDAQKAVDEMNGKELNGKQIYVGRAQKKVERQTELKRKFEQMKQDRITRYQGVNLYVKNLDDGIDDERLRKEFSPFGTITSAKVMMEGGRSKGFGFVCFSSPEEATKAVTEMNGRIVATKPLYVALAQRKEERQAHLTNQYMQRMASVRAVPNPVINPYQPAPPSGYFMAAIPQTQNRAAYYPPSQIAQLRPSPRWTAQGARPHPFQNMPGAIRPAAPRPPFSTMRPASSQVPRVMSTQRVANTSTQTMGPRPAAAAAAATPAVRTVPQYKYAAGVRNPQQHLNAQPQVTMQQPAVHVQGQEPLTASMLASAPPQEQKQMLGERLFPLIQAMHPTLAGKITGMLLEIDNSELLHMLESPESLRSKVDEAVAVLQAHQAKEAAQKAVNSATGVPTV
PABP polyA inh: PABP-poly(A) binding inhibition; P11940; PABP-poly(A) RNA binding, fluorescence polarization; inhibition, % at 35 µM; actives 1% (n = 290,000);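 also: calls also rest on retests at 20 µM and on dose response follow-up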
Starred values were filed as active, the others as inactive; u = inconclusive; x = no result shown; + = active, no number. An excerpt weighted towards active compounds, which were near 2.6% of everything screened. Unless noted, no rule for the calls is given here.

SMILES	PHOSPHO1 inh	eIF4H inh	CRFR2-BP antag	MLLE-PAM2 inh	PABP polyA inh
CN1OC[C@@H]2CN(S(=O)(=O)c3cccc4ccccc34)[C@H](c3ccc(-c4cccnc4)cc3)C[C@@H]21	x	x	0	-12	x
Cc1cc2ccccn2c1C(=O)c1nc(NCc2ccccc2)ncc1Cl	24	-4	2	12	8
CC(=O)C[C@@H](O)CC(=O)[C@H]1OC(=O)[C@H](C)CCCCc2ccccc21	x	x	-1	6	x
Cc1cc(C(=O)Cn2cnc3ccccc3c2=O)c(C)n1C1CC1	x	x	-9	15	x
Nc1nc2c(ncn2[C@@H]2O[C@H](CNCc3ccccc3)[C@@H](O)[C@H]2O)c(=O)[nH]1	x	x	x	11	x
N=C1S/C(=C\c2ccc(-c3ccccc3C(=O)O)o2)C(=O)N1c1ccc2c(c1)OCO2	8	87*	5	-72	63*
O=C(/C=C/[C@H]1O[C@@H](n2cnc3c(NC(=O)c4ccccc4)ncnc32)[C@H](O)[C@@H]1O)NCc1cccc2ccccc12	x	x	x	-3	x
COc1ccc(CN2CCC2(C)C(=O)NCc2ccc3c(c2)OCO3)c2ccccc12 (stereo not drawn)	x	x	x	2	x
CCC1(C)Cc2c(C#N)c(N)n(-c3ccccc3)c(=S)c2CO1 (stereo not drawn)	24	28	13	-12	26
CCC(C)C(=O)N1c2ccccc2C(=C2SC(C(=O)OC)=C(C(=O)OC)S2)C(=S)C1(C)C (stereo not drawn)	58	-8	10	46*	7
O=C(CSc1nc2ccccc2c(=O)n1-c1ccccc1)N1CCc2ccccc2C1	1	-5	21	-4	-5
O=C(CSc1nccn(-c2ccc(Br)cc2)c1=O)NC1CCCC1	x	x	12	45*	x
CC(=O)C1=C(C)NC(SCC(=O)c2ccc(Cl)c(Cl)c2)=C(C#N)C1c1ccco1 (stereo not drawn)	76*	71*	-19	-32	60*
COCc1ccc(CN2CCC(C(=O)Nc3cccc(-c4cscn4)c3)CC2)o1	33	-2	90*	0	13
Cc1ccc(F)c(S(=O)(=O)NC(=O)C2(C)CCN2C(=O)CC(c2ccccc2)c2ccccc2)c1 (stereo not drawn)	x	x	x	7	x
CC(C)NC(=O)Nc1nnc([C@H]2C[C@H](O)[C@@H](CO)O2)s1	x	x	x	6	x
Cc1nc2ccc(C(=O)Nc3ccc4c(c3)OCC(=O)N4)cn2c1N(C)C(=O)CCc1ccccc1	x	x	x	-8	x
CC(Oc1ccc(Cl)cc1Cl)C(=O)NNC(=O)c1cccnc1 (stereo not drawn)	7	-10	-12	0	-7
N/C(=N\OC(=O)c1ccc([N+](=O)[O-])cc1)c1ccc(Br)cc1	8	2	5	-11	10
O=C1c2ccccc2-c2nnc(-c3ccc(O)cc3)cc21	-3	12	103*	5	11
COc1ccc(C(=O)c2ccc3oc(-c4ccc(OC)cc4)c(-c4ccc(O)cc4)c3c2)cc1	x	x	-14	8	x
CCC(C)[C@H](N)C(=O)N[C@H]1CCC2C3CC=C4C[C@@H](O)CC[C@]4(C)C3CC[C@@]21C (stereo partly drawn)	x	x	22	0	x
O=C1N=c2ccccc2=C1c1sc(=S)n(NC(=O)c2cccc(O)c2)c1O	-16	-8	65*	31	11
O=C(NCSc1ccccc1)c1ccccc1	x	x	-10	42*	x
O=C(N/N=C/c1ccc(OC(=O)c2ccccc2Cl)cc1)c1ccccn1	26	-10	2	-12	5
SMILES	PHOSPHO1 inh	eIF4H inh	CRFR2-BP antag	MLLE-PAM2 inh	PABP polyA inh
C=CCn1c(-c2ccccc2)c[nH]c1=S	79*	-2	-1	-32	2
S=c1nc(-c2ccccc2)oc2c1CCCC2	-33	-8	-5	36	-3
CCCCCC(=O)N1C[C@H](n2cc(-c3ccc(F)cc3)nn2)[C@@H](O)C[C@@H]1c1ccc(Cl)cc1	x	x	7	-13	x
c1ccn2cc(CSc3nnc4ccccn34)nc2c1	21	-11	3	8	9
CC1(OC(=O)CCc2ccccc2)C(=O)C=C2C=C(c3ccsc3)OC=C2C1=O (stereo not drawn)	31	70*	x	x	34*
Cc1ccccc1Nc1nc(-c2sc(NC(=O)c3ccccc3)nc2C)cs1	69*	0	x	x	2
Oc1ccc(/C=N/N2CCOCC2)c(O)c1O	-10	98*	-2	33	+
O=C(NCc1cccc(C(F)(F)F)c1)c1ccc2sc([C@H]3C[C@H](O)[C@@H](CO)O3)nc2c1	x	x	x	-15	x
CCCCn1c(=S)[nH]c2ccc(N3CCOCC3)cc2c1=O	-98	-3	x	x	-12
Cc1sc2ncnc(Sc3ccccc3C(=O)Nc3ccc(C#N)cc3)c2c1C	-18	6	61*	-1	-5
CC(C)CN(C(=O)COC(=O)CCSc1ccc(Cl)cc1)c1c(N)n(Cc2ccccc2)c(=O)[nH]c1=O	x	x	12	-12	x
Cc1cnn(C(=O)c2cc(-c3ccccc3)nc3ccccc23)c1	3	-3	6	5	-7
CCCn1nnc(NC(=S)NC(=O)CC)n1	60*	-11	-4	21	9
COc1ccccc1N1CSC2=C(C#N)C(c3ccc(SC)cc3)CC(=O)N2C1 (stereo not drawn)	92*	u	10	-16	124
CCOC(=O)C1CCCN(C(=O)c2ccc(CS(=O)(=O)c3ccc(C)cc3)o2)C1 (stereo not drawn)	3	24	-5	1	26
CC1C(=O)C(C)C(c2cc(Br)ccc2O)NC1c1cc(Br)ccc1O (stereo not drawn)	x	x	58*	-12	x
O=C(C1CCN(S(=O)(=O)c2cccs2)CC1)N1CCN(c2ccccc2)CC1	-5	-5	-4	6	1
Cc1nc2ccccc2c(=O)n1/N=C/c1ccc(O)c(O)c1O	32	90*	12	26	87*
CCOc1ccc2[nH]c(=O)c(C(c3nnnn3Cc3ccco3)N3CCC(C)CC3)cc2c1 (stereo not drawn)	17	50*	0	-31	2.1*
Cc1ccccc1Nc1nnc(SCc2cc([N+](=O)[O-])cc3c2OCOC3)s1	90*	3	2	-22	12
CNC(=S)NNC(=O)c1ccccc1F	7	-6	-6	3	-6
CN(c1ccc(C(=O)NCc2ccccn2)cc1)S(=O)(=O)c1ccc(Cl)cc1	61*	-13	-11	-11	-12
Cc1ccccc1C(=O)NNC(=S)NC(=O)COc1ccccc1	97*	3	11	19	-4
C=CCN(CC(=O)Nc1cccnc1)S(=O)(=O)c1ccc(Cl)cc1	x	x	8	-7	x
O=C(Nc1ccc(C(F)(F)F)cc1)c1csc(-c2ccncc2)n1	64*	-6	-57	-9	-8
COC(=O)c1cc2c(C)c(C)c3ccccn3c-2c1C(=O)OC	15	127	3	60*	120
COc1ccc(CCC(=O)N2CCN(S(=O)(=O)c3ccc(OC)c([N+](=O)[O-])c3)CC2)cc1	x	x	-10	1	x
